Screening data as filed in PubChem.
Compounds with a hit are over-represented: about 4.1% of the library has one in this group of screens.
hcDAF12 agonist – activators of H. contortus DAF-12 nuclear receptor. actives 1.4% (n = 370,000). activation, % at 6.8 µM. HEK293 hcDAF-12 lit1-tk-luc reporter, luminescence; 0% DMSO, 100% Δ7-dafachronic acid;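 active = activation above the mean of all tested compounds plus 3 SD, cut at about 5.5% in these data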
DAX1 inh-1 – inhibitors of human orphan nuclear receptor DAX1 (NR0B1); AID 504766; inhibition, % at 6.75 µM; HEK293 Gal4-DAX1 luciferase reporter, luminescence; actives 0.99% (n = 340,000);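 active = inhibition above the mean over all tested compounds plus 3 SD, cut at about 4.2% in these data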;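 note: inhibition shows as a rise in luminescence from relieved DAX1 repression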
Target sequence (P51843 207-470 limits assumed): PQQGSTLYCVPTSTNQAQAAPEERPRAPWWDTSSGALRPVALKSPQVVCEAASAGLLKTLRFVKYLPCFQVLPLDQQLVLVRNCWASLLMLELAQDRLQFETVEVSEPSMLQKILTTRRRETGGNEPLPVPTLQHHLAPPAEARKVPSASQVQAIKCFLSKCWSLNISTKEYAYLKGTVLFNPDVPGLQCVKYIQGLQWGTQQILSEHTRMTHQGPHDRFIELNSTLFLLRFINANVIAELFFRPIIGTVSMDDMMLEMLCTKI
PolyA inh – inhibitors of polyadenylation in S. cerevisiae. S. cerevisiae SKY197-pL101 polyadenylation reporter, beta-gal luminescence; efflux-impaired pdr1/pdr3 knockout yeast; score 100 = 6 SD above DMSO. activity score, % at 12 µM. actives 0.02% (n = 300,000). AID 1875;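 active = lowest replicate activity score at least 50, where 100 means six control SD above control mean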;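 note: yeast exposed to compound for 9 h at 30 °C; higher score means more reporter readthrough which indicates perturbed polyadenylation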
ssDAF12 agonist – activates DAF-12 receptor from parasite S. stercoralis. HEK293 ssDAF-12/GRIP1 lit1-tk-luc reporter, luminescence; % of 3 µM dafachronic acid response. AID 652126. activation, % at 6.8 µM. actives 1% (n = 370,000);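 active = activation above the mean over all tested compounds plus 3 SD, cut at about 0.9% in these data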
hgDAF-12 ag – hgDAF-12 agonism, primary luciferase screen. HEK293 GAL4-hgDAF12 UAS-luciferase reporter, agonist luminescence; normalized to butyrate control. activation, % at 6.8 µM. actives 1.8% (n = 370,000);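 active = activation above a cutoff set at the mean of all screened compounds plus 3 SD, cut at about 10% in these data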
DAX1 inh-2 – DAX1 (NR0B1) inhibition, primary screen; HEK293T StAR-luciferase reporter, SF-1/DAX-1 repression relief; AID 652010; inhibition, % at 6.8 µM; actives 1.1% (n = 370,000);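 active = inhibition above the mean over all tested compounds plus 3 SD, cut at about 3.6% in these data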;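 note: higher inhibition means more luminescence from relief of DAX-1 repression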
Hits are given with their value; 0 = inactive; - = not tested or not shown.

SMILES | hcDAF12 agonist | DAX1 inh-1 | PolyA inh | ssDAF12 agonist | hgDAF-12 ag | DAX1 inh-2
O=C1CN(C(=O)COC(=O)Cc2ccccc2)c2ccccc2N1 | 0 | 4.4 | 0 | 0 | 0 | 0
CC(C)CCP(=O)(O)O | 0 | - | - | 0 | 0 | 0
Cc1cc(=O)oc2c(C)c(OCC(=O)N3CCC(C(=O)O)(c4ccccc4)CC3)ccc12 | 0 | 4.6 | 0 | 0 | 0 | 0
O=C1NC(=S)N(C2CC2)C(=O)/C1=C/c1ccc2c(c1)CCN2CCCCl | 0 | 0 | 0 | 0 | 0 | 0
Cc1ccsc1C(=O)C1CCCN(CCO)C1 (centres undefined) | 0 | 4.8 | 0 | 0 | 0 | 0
CCCC[N+]12CCC(CC1)C(Cc1ccccc1)C2 (centres undefined) | 0 | - | 0 | 0 | 0 | 0
COc1ccc(OC)c(-n2c(O)c(/C=C3\C=Nc4ccccc43)c(=O)[nH]c2=O)c1 | 0 | 0 | 0 | 2.9 | 0 | 0
Cc1ccc(C(=O)C2CN3CCC2CC3)cc1 (centres undefined) | 0 | 0 | 0 | 0 | 0 | 0
CN1CCCCC1c1ccc(-c2cccnc2)nc1 (centres undefined) | 0 | 7.3 | 0 | 0 | 0 | 0
Nc1c2c(nc3sc4c(c13)CCCC4)CCCC2 | 0 | 0 | 0 | 0 | 10.8 | 0
COC(=O)c1c2[n+](cc3cc(OC)c(OC)cc13)CCc1cc(OC)c(OC)cc1-2 | 0 | 4.5 | 0 | 0 | 0 | 0
Cc1cc(=O)n(-c2ccccc2)n1-c1ccccc1 | 0 | 4.8 | 0 | 0 | 0 | 0
CC(NC(=O)OCc1ccccc1)[P+](=O)O (centres undefined) | 0 | - | - | 0 | 0 | 0
CCN1C(=O)/C(=C/c2ccc3c(c2)CCN3CCCCl)C(=O)NC1=S | 0 | 0 | 0 | 1.7 | 0 | 0
Nc1ccc2ccccc2c1 | 0 | 0 | - | 0.9 | 0 | 0
Cc1ccc(N2C(=O)NC(=O)/C(=C/c3ccc(OC(=O)c4cccs4)cc3)C2=O)cc1 | 0 | 0 | 0 | 0 | 0 | 0
N#CC[N+]1(CCCNP2(=O)C=C(c3ccccc3)OC(c3ccccc3)=C2)CCOCC1 | 0 | 6.2 | 0 | 0 | 0 | 0
CC(NC(=O)OCc1ccccc1)P(=O)(Oc1ccccc1)Oc1ccccc1 (centres undefined) | 0 | - | - | 0 | 0 | 0
NC1CCc2cc(O)c(O)cc2C1 (centres undefined) | 0 | 0 | - | 0 | 0 | 0
COCCNC(=O)N1[C@H]2CC[C@@H]1C(C(=O)OC)=C(c1ccc(-c3ccccc3)c(F)c1)C2 | 0 | 0 | - | 0 | 0 | 0
CN1C(=O)C(Cc2ccccc2)C(=O)N(C)C1=O | 0 | 0 | - | 0 | 0 | 0
COCCOC(=O)C1=C(N)OC(C)=C(C(=O)OC)C12C(=O)Nc1ccccc12 (centres undefined) | 6.2 | 0 | 0 | 0 | 0 | 0
CCC(CO)(C(=O)OC1CC2CCC(C1)N2C)c1ccccc1 (centres undefined) | 0 | 0 | 0 | 0 | 0 | 0
COc1ccc(-c2nn(CCC#N)cc2C(=O)Nc2ccccc2)cc1OC | 0 | 0 | 0 | 0 | 0 | 0
O=C(CCNC(=O)N1C[C@H]2C[C@@H](C1)c1cccc(=O)n1C2)Nc1ccc(F)cc1 | 0 | 0 | 0 | 0 | 0 | 0
SMILES | hcDAF12 agonist | DAX1 inh-1 | PolyA inh | ssDAF12 agonist | hgDAF-12 ag | DAX1 inh-2
S=P1(Oc2ccccc2)Nc2ccccc2N1 | 0 | 0 | - | 0 | 12.5 | 0
C[C@]12CCC3=C4CCC(=O)C=C4CC[C@H]3C1CC[C@@H]2O (some centres undefined) | 0 | 0 | 0 | 0 | 0 | 0
COC(=O)C1=C(c2ccc(OCc3ccccc3)cc2)C[C@@H]2CC[C@H]1N2C(=O)NCc1ccc2c(c1)OCO2 | 0 | 0 | - | 0 | 0 | 0
O=C(COC(=O)Cc1ccccc1)Nc1nnc(-c2ccccc2)o1 | 0 | 0 | 0 | 0 | 0 | 0
O=C(/C=C/c1ccccc1)N1Cc2ccccc2-n2nncc2C1 | 0 | 0 | - | 0 | 0 | 0
Cc1cc(=O)oc2cc(OCC(=O)N3CCC(C(=O)O)(c4ccccc4)CC3)ccc12 | 0 | 0 | 0 | 0 | 0 | 0
Cc1ccsc1C(=O)C1CCCN(Cc2cnn(C)c2)C1 (centres undefined) | 0 | 0 | 0 | 0 | 0 | 0
Cc1nc2ncnn2c(C)c1CCC(=O)N1CCC2(CC1)OCCO2 | 0 | 4.6 | 0 | 0 | 0 | 0
COc1ccc2c(c1)NP(=S)(c1ccccc1)N2C (centres undefined) | 0 | 5.3 | - | 0 | 0 | 4.5
Cc1ccc(-c2nc(N(C)C3CCN(C)CC3)c3ccccc3n2)cc1 | 6.0 | 0 | 0 | 0 | 0 | 0
Oc1ccc2ccccc2c1CN1CC=C(c2ccccc2)CC1 | 0 | 5.2 | 0 | 0 | 0 | 0
C=C1C(C)C2C(Cc3ccccc3)NC(=O)C23C(OC(C)=O)C=CC(C)(O)CC(C)CC=CC3C1O (centres undefined) | 0 | 4.2 | - | 0 | 0 | 3.8
Cc1ccc2cc(C=C(C#N)C#N)c(Cl)nc2c1 | 0 | 0 | 0 | 1.4 | 0 | 0
CN1CC[C@@H]2CN[C@H](c3ccccc3)C[C@@H]21 | 0 | - | - | 0 | 0 | 0
COc1ccc(-n2c(=O)[nH]c3ccccc3c2=O)c(OC)c1 | 0 | 0 | 0 | 0 | 0 | 0
CN1C(=O)c2ccccc2NC(=O)C1Cc1ccccc1 (centres undefined) | 0 | 4.9 | 0 | 0 | 0 | 0
COC(=O)C(O)(c1ccc(NC(=O)Oc2ccccc2)cc1)C(F)(F)F (centres undefined) | 0 | 5.5 | 0 | 0 | 0 | 0
COc1ccc(N2C(=O)NC(=O)/C(=C/c3cccc(OC(=O)c4cccs4)c3)C2=O)cc1Cl | 5.8 | - | 0 | 0 | 0 | 0
Cc1ccc(-n2c(/C=C/c3ccccn3)nc3ccccc3c2=O)cc1 | 0 | 0 | 0 | 0 | 0 | 0
OCC#CC[N+]1(CC#Cc2ccccc2)CCOCC1 | 0 | 4.3 | 0 | 0 | 0 | 0
O=c1c2ccccc2nc(/C=C/c2ccccn2)n1-c1ccccc1 | 0 | 0 | 0 | 0 | 10.5 | 0
Cc1ccc(O)c(C)c1 | 0 | 0 | - | 0 | 0 | 0
c1ccc(-c2nc(N3CCOCC3)s[n+]2-c2ccccc2)cc1 | 0 | 0 | 0 | 0 | 11.6 | 0
Cc1c(NP(=O)(C(C)(C)C)C(C)(C)C)c(=O)n(-c2ccccc2)n1C | 0 | 0 | 0 | 0 | 0 | 0
Cc1ccc(C(=O)C2CN(C)CC2C(=O)c2ccc(C)cc2)cc1 (centres undefined) | 0 | 0 | 0 | 0 | 11.4 | 0
COC(=O)C1=C(C)OC(N)=C(C#N)C12C(=O)Nc1ccccc12 (centres undefined) | 0 | 0 | 0 | 0 | 0 | 0
[Cl][Pt+2][Cl].[NH-]C1CCCCC1[NH-] (centres undefined) | 0 | 0 | - | 0 | 0 | 0
Cc1cc(OCC(=O)NC(Cc2ccc(Cl)cc2)C(=O)O)c2c3c(c(=O)oc2c1)CCC3 (centres undefined) | 0 | 5.8 | 0 | 0 | 0 | 0
CS(=O)(=O)N1Cc2ccccc2-n2nncc2C1 | 0 | 0 | - | 0 | 0 | 0
